This note sets out measurements from PubChem BioAssay (NCI).

The panel holds about 83,000 compounds, 20% with a hit somewhere; the sample as a whole holds those more often.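 Plates (96-well) were seeded with cells, treated with compound at one concentration, and incubated for 48 hours before percent growth was determined.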 Unmarked numbers belong to inactive results. Activity calls are given as the source filed them. The calls were made as follows: active = growth percent below 10; inactive = the rest.

What all share (assay): NCI-60 one-dose screen, 48 h (100 = growth as untreated, 0 = no growth, -100 = all killed)
Details in all cases: 10 µM unless noted

Experiment [1] deals with RPMI-8226 leukemia.
The subject of experiment [2] is OVCAR-8 ovarian.
Experiment [3] has as its system OVCAR-5 ovarian.
Experiment [4] relates to OVCAR-4 ovarian.
For experiment [5], the system named is SK-OV-3 ovarian.
For experiment [6], the system named is IGROV1 ovarian.
Experiment [7] concerns OVCAR-3 ovarian.
The test system of experiment [8] is HS 578T breast.
Experiment [9] relates to NCI/ADR-RES ovarian.
Experiment [10] has as its system SR leukemia.

With `COc1ccc(NC(=O)c2cc(OC)c(OC)c(OC)c2)cc1O`, the growth in [1] is 51.8%; in experiment [2], 57.6%; in experiment [3], 83.4%; in experiment [4] it was 57.4%; in experiment [5] it was 29.1%; in [6] it was 54.7%. The growth was -27.6% (active) in experiment [7], -10.2% (active) in [8] and 13.2% in experiment [9].
On to `COc1ccc(NC(=O)c2c(Nc3ccc(OC)cc3OC)n[nH]c2N)c(OC)c1`, for which the growth in [1] is 91%; in [2], 96.4%; in experiment [3] it was 96.3%; in experiment [4], 102%; in experiment [5] it was 92%; in experiment [6], 93.7%. For the same compound, the growth in experiment [7] is 106%; in experiment [8] it was 96%; in [9] it was 101%.
For the compound `O=C(O)/C=C/C(=O)c1ccc(Cl)cc1`, the growth was 115% in [1]; 95.9% in experiment [2]; 115% in [3]; 116% in experiment [4]; 107% in experiment [5]; 114% in [6]. Besides, the figures for the growth in [7], in experiment [8] and in experiment [9] were 105%, 119% and 109%, respectively.
In the case of `O=C1c2c(Cl)c(Cl)c(Cl)c(Cl)c2C(=O)C2(Cl)CC=CCC12Cl` (stereo not drawn), the growth in experiment [1] is -32.2% (active); in experiment [2], -34.9% (active); in [3], 95.7%; in [4], -59.1% (active); in experiment [5], 105%; in experiment [6] it was -58.7% (active). Further, the values for the growth in experiment [7], in experiment [8] and in experiment [9] were -93.5% (active), 46.7% and 32.7%, respectively.
As to `O=C(NS(=O)(=O)c1ccc2ccccc2c1)n1cc(-c2ccncc2)c(-c2ccc(Cl)c(O)c2)n1`, the growth in experiment [10] was 61.8%; in experiment [2] it was 72.5%; in experiment [3] it was 89.8%; in [5], 81.8%; in [6], 60.2%; in [7] it was 133%. For the same compound, the growth is 72.4% in [8] and 87.6% in experiment [9].
`COc1ccc(-c2c(N)n[nH]c2-c2cc3c(c(OC)c2OC)OCO3)cc1`: the growth is 57.5% in experiment [1]; 104% in experiment [2]; 85.5% in experiment [3]; 99.1% in [4]; 106% in experiment [5]; 96.4% in experiment [6]. The growth in [7] was 108%; in [8], 83.3%; in experiment [9], 96.8%.
As to `O=C(C1=Cc2cc3ccccc3n2Cc2cnnn21)c1ccccc1`, the growth in experiment [1] is 53.1%; in experiment [2] it was 51.8%; in experiment [3], 89.2%; in experiment [4] it was 82.7%; in experiment [5], 67.8%; in [6], 44.6%. The growth in [7] is 26.9%; in [8], 69%; in [9], 27%.
For `Cc1ccc(S(=O)(=O)c2nc(-c3ccccc3)oc2S(C)(=O)=O)cc1`, the growth in [1] is 8.94% (active); in experiment [2], 54.7%; in experiment [3], 66%; in experiment [4] it was 80.5%; in [5] it was 76.6%; in experiment [6] it was 65.6%. In addition, the growth in [7] was -86.8% (active); in experiment [8], 91.2%; in experiment [9], 85.1%.
In the case of `COc1ccc(C2C=C(c3ccc(N)cc3)N=C3SC=CN32)cc1OC` (stereo not drawn), the growth was 101% in experiment [1]; 98.7% in [2]; 108% in [3]; 102% in [4]; 115% in experiment [5]; 101% in [6]. For the same compound, the growth is 107% in experiment [7], 127% in experiment [8] and 106% in [9].
For the compound `COc1cc(-c2nn(-c3cccc(NC(=O)Nc4ccc(Cl)c(C(F)(F)F)c4)c3)cc2-c2ccncc2)ccc1Cl`, the growth was -8.66% (active) in experiment [1]; -19.9% (active) in [2]; 35.8% in experiment [3]; 20.8% in experiment [4]; 0.426% (active) in [5]; 25.6% in [6]. The growth was -12.4% (active) in experiment [7], 2.21% (active) in [8] and -0.864% (active) in experiment [9].
For the compound `Cc1ccc(S(=O)(=O)NCCNc2nccc(-c3c(-c4ccc(O)cc4)nc4sccn34)n2)cc1`, the growth in experiment [1] is 85.9%; in experiment [2], 89.3%; in experiment [3], 135%; in experiment [4] it was 102%; in experiment [5], 107%; in [6], 97.1%. In addition, the growth in experiment [7] is 110%; in experiment [8], 106%; in experiment [9], 97.8%.
For `COc1ccc(-c2cnnn2-c2nonc2-n2cccc2)cc1OC`, the growth in experiment [10] is -4.66% (active); in experiment [2] it was 66.5%; in experiment [4], 90.6%; in experiment [5], 61.8%; in experiment [6], 62.4%; in experiment [7] it was 30.2%. The figures for the growth in [8] and in experiment [9] were 82.5% and 18.3%, respectively.
As for `CC(C)(C)n1cc(-c2ccnc(NCCCNS(=O)(=O)c3ccc(Br)cc3)c2)c(-c2cccc(O)c2)n1`, the growth in experiment [1] is -6% (active); in experiment [2], 41.1%; in experiment [3], 38.5%; in [4], 36.5%; in experiment [5], 62.6%; in experiment [6], 34.9%. The growth in [7] was 42.8%; in experiment [8] it was 16.9%; in experiment [9], 43.7%.
As for `O=S(=O)(NCCNc1nccc(-c2c(-c3ccc(O)cc3)nc3sccn23)n1)c1cccc2ccccc12`, the growth in experiment [1] is 92.5%; in experiment [2], 95.4%; in [3], 114%; in [4], 91.6%; in experiment [5] it was 106%; in experiment [6], 105%. Also, the growth in experiment [7] was 117%; in experiment [8], 110%; in [9] it was 102%.
For `O=C(CSc1nc2ccccc2[nH]1)Nc1ccc(-c2nc3ccccc3s2)c(Cl)c1`, the growth is 28.9% in [1]; -9.6% (active) in experiment [2]; 20.4% in experiment [3]; -39.8% (active) in experiment [4]; 12.4% in experiment [5]; -52.3% (active) in experiment [6]. Besides, the growth is -17.2% (active) in experiment [7], 65.2% in [8] and 9.5% (active) in experiment [9].
